Sampled rows, rich in hits. Any-hit rate of the full collection: about 1.8%.
PABP FP inh – blocks human PABP binding to poly(A) RNA; calls only at 35 µM; P11940; AID 2014; 290,000 compounds, 1% hits; fluorescence polarization;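 also: calls also rest on retests at 20 µM and on dose response follow-up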
MLLE-PAM2 inh – inhibitors of microRNA-mediated deadenylation, human PABP1 MLLE binding; P11940; GST-MLLE / FITC-PAM2 fluorescence polarization; inhibition, % at 20 µM; 360,000 compounds, 0.36% hits; AID 588489; in the data active = inhibition above about 35%, passing the limit was not always enough;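 also: plate controls were DMSO wells with GST-MLLE for no effect and wells lacking GST-MLLE protein for full effect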
EBV gp42 inh – EBV gp42 inhibition | Fluorescence polarization binding assay, mP read-out | inhibition, % (tested at 21.74 µM) | 220,000 compounds, 0.42% hits | AID 1085; in the data active = inhibition above about 50%
Target sequence (Q1HVG2 whole entry, looked up): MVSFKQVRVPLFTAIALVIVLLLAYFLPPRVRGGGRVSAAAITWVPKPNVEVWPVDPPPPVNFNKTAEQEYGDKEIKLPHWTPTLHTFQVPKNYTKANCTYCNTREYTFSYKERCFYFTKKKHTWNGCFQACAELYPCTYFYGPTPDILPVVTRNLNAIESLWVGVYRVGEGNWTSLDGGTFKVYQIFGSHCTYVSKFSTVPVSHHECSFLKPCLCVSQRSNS
MEX-5 binding – C. elegans MEX-5 TCR-2 RNA binding activity; MEX-5/FITC-TCR2 RNA binding, fluorescence polarization; active compounds read low; 300,000 compounds, 0.38% hits; AID 1832; activity score (negative = inhibition of binding), % at 10 µM;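 active = inhibition past about -25% in most replicates, and total fluorescence under double the plate's negative control median, limit read from the data; inconclusive = replicates evenly split on the limit, or fluorescence at least double controls; inactive = too little inhibition in most replicates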;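 also: 0% = DMSO and -100% = 5 µM competing unlabeled TCR2 RNA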
eIF4H inh – inhibitors of RNA binding by human eIF4H | Q15056 | eIF4H fluorescence polarization binding assay | inhibition, % at 35 µM | 290,000 compounds, 0.94% hits | AID 2012;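 also: calls also rest on retests at 20 µM and on dose response follow-up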
* marks the source's active call; other numbers are inactive results. Unless noted, no rule for the calls is given here.

Screening CCOC(=O)C1=C[C@@H](C2CCCCC2)N(S(=O)(=O)c2ccc([N+](=O)[O-])cc2)[C@H]1c1ccccc1 returned MLLE-PAM2 inh -6.8.
Screening CCCS(=O)(=O)NC(=O)C1(C)CCN(C(=O)c2cccc(C(F)(F)F)c2)C1 (stereo not drawn) returned MLLE-PAM2 inh 8.5.
Screening CC(C)c1ccc(-n2cccc2/C=C2/C(=N)N3C=CSC3=NC2=O)cc1 returned PABP FP inh inactive, MLLE-PAM2 inh -33.9, EBV gp42 inh -41.4, MEX-5 binding 2.4 and eIF4H inh -0.1.
COc1ccc(/C=C/CN2CCC(C(=O)NC(c3ccc(F)cc3)c3ccc4ccccc4n3)CC2)cc1 (stereo not drawn) was read as MLLE-PAM2 inh 0.7.
COc1ccc(C#Cc2ccc3c(c2)O[C@@H](CN(C)C(=O)Nc2cccc(OC)c2)[C@H](C)CN([C@@H](C)CO)S3(=O)=O)cc1 was read as MLLE-PAM2 inh -9.2.
Screening O=C(NNC(=O)c1ccccc1[N+](=O)[O-])c1csc(N2CCOCC2)n1 returned MLLE-PAM2 inh 5.0 and MEX-5 binding -41.8*.
`CC=CCn1c(SCc2ccccc2)nc2c1c(=O)[nH]c(=O)n2C` gave MLLE-PAM2 inh 42.5*.
`OCCN1CCN(c2ncnc3c2ncn3[C@H]2CN(Cc3ccncc3)C[C@@H](CO)O2)CC1` gave MLLE-PAM2 inh -1.4.
Screening CCCOc1cc(N)ccc1C(=O)OCCN(CC)CC returned MLLE-PAM2 inh 0.8.
For CC[C@@]1(O)C(=O)OCc2c1cc1n(c2=O)Cc2cc3c(N)cccc3nc2-1 the results were PABP FP inh active, MLLE-PAM2 inh -8.9, EBV gp42 inh -3.5, MEX-5 binding -3.9 and eIF4H inh 91.6*.
CC(=O)Nc1ccc(CN2C(=O)C(CCc3ccccc3)ON=C2c2cnccn2)cc1 (stereo not drawn) was read as MLLE-PAM2 inh -8.7.
For COc1ccc(CNC(=O)CN(Cc2ccc(Cl)cc2)C(=O)c2csnn2)cc1 the results were PABP FP inh inactive, MLLE-PAM2 inh 35.8*, MEX-5 binding -3.2 and eIF4H inh -6.2.
COc1ccc(C(=O)c2sc3nc(C)cc(-c4cccs4)c3c2N)cc1OC was read as PABP FP inh inactive, MLLE-PAM2 inh -21.6, EBV gp42 inh 60.8*, MEX-5 binding -53.5* and eIF4H inh 3.8.
`O=C(CC[C@H]1O[C@@H](n2ccc(=O)[nH]c2=O)[C@H](O)[C@@H]1O)NC1CCN(Cc2ccccc2)C1` (stereo partly drawn) gave MLLE-PAM2 inh -6.1.
`C#Cc1ccc(C(=O)NCc2ccc(N3CCCC3=O)cc2)cc1` gave PABP FP inh active, MLLE-PAM2 inh 15.0, EBV gp42 inh 17.4, MEX-5 binding -4.4 and eIF4H inh 60.6.
`Cc1ccccc1-c1cc2nc(NCc3ccc4occc4c3)n(C)c(=O)c2s1` gave MLLE-PAM2 inh 0.1.
`CC(=O)n1c(C=Nc2ccc(Cl)cc2)c(O)c2ccccc21` gave PABP FP inh inactive, MLLE-PAM2 inh 181.6, EBV gp42 inh 124.7*, MEX-5 binding inconclusive and eIF4H inh 0.2.
For Cc1nc(CN(C)c2ncnc3ccc(-c4ccc5c(c4)OCO5)cc23)cs1 the results were MLLE-PAM2 inh -16.2.
`O=C(/C=C/N1CCOCC1)c1ccc(-c2ccccc2)cc1` gave PABP FP inh inactive, MLLE-PAM2 inh 11.0, EBV gp42 inh -11.3, MEX-5 binding -35.2* and eIF4H inh -4.8.
Cc1cc(C(=O)CSc2nn3c(=O)c(C(C)(C)C)nnc3s2)c(C)n1C was read as PABP FP inh active, MLLE-PAM2 inh -32.1, EBV gp42 inh 4.0, MEX-5 binding 0.4 and eIF4H inh 37.9*.
Screening O=C(O)c1cccc2c1C(=O)c1ccccc1C2=O returned PABP FP inh inactive, MLLE-PAM2 inh 13.2, EBV gp42 inh -4.3, MEX-5 binding 1.1 and eIF4H inh -7.2.
For Nc1ccccc1/C=C/c1ccccc1N the results were MLLE-PAM2 inh 11.4.
For CC(C)Oc1ccc(-c2nn(-c3ccccc3)cc2/C=c2\sc3ncnn3c2=O)cc1 the results were PABP FP inh inconclusive, EBV gp42 inh 74.5* and eIF4H inh inconclusive.
Screening CC(C)Cc1ccc(-c2cc3nc(NCCCn4ccnc4)ccn3n2)cc1 returned MLLE-PAM2 inh -14.8.
`OC(c1cc(Cl)cc(Cl)c1)c1ncc(-c2cccc(F)c2)[nH]1` (stereo not drawn) gave MLLE-PAM2 inh 2.4.
Screening CCOC(=O)Cc1ccc(Nc2nc(NCCOC)nc3ccsc23)cc1 returned MLLE-PAM2 inh 7.4.
Screening CNc1cncc(-c2ccc(CN3CCOCC3)cc2)n1 returned MLLE-PAM2 inh 11.5.
For NS(=O)(=O)c1cccc2c1c([N+](=O)[O-])cc1nc(O)c(O)nc12 the results were MLLE-PAM2 inh 38.4*.
`C[n+]1ccccc1/C=C/c1ccc(C#N)cc1` gave PABP FP inh active, MLLE-PAM2 inh -93.4, MEX-5 binding -3.7 and eIF4H inh 40.7.
For COC(=O)c1ccc(C(=O)N2CCCC(C)(C(=O)NS(=O)(=O)C3CC3)C2)cc1 (stereo not drawn) the results were MLLE-PAM2 inh 2.3.
CCOc1ccc(C(=O)NC(=S)Nc2ccc(N3CCC(C)CC3)cc2)cc1[N+](=O)[O-] was read as PABP FP inh inactive, MLLE-PAM2 inh 15.7, EBV gp42 inh -4.8, MEX-5 binding 1.9 and eIF4H inh -9.7.
`COC(=O)C(C(=O)OC)=C(/C=C/C=C/N(C)C)N(C)C` gave PABP FP inh active, MLLE-PAM2 inh 21.8, EBV gp42 inh -18.1, MEX-5 binding -9.7 and eIF4H inh 100.8*.
For COc1cc2ccc3c(CCN(C)C)cc(OC)c(OC)c3c2cc1OC the results were PABP FP inh active, MLLE-PAM2 inh -54.4, MEX-5 binding -4.8 and eIF4H inh -6.9.
`O=c1c2cccc3c(N4CCOCC4)ccc(c32)c2nc3ccccc3n12` gave PABP FP inh active and eIF4H inh 122.4.
For O=C(O)c1cnn(-c2ccccc2)c1-c1ccncc1 the results were PABP FP inh inactive, MLLE-PAM2 inh 4.2, MEX-5 binding -5.4 and eIF4H inh 56.6*.
Screening C=CCOC(=O)C(C#N)c1nc2ccccc2nc1N1CCN(Cc2ccccc2)CC1 (stereo not drawn) returned PABP FP inh active, MLLE-PAM2 inh -0.2, EBV gp42 inh 11.5, MEX-5 binding -2.6 and eIF4H inh 57.3*.
Screening COc1ccc(-n2nc(C(=O)NCc3ccco3)c3c4ccccc4n(C)c3c2=O)cc1 returned PABP FP inh active, MLLE-PAM2 inh 8.3, EBV gp42 inh -16.1, MEX-5 binding 1.2 and eIF4H inh 2.8*.
